The record followed here is PubChem BioAssay AID2517 (National Center for Advancing Translational Sciences (NCATS), 2011).

Molecules are shown by their SMILES. Several values for one entry are separate records, joined by “and”; a condition that tells them apart may be missing. Equal values may be shown once. Out of some 350,000 compounds screened, about 1,200 (0.34%) were called active. Where a call stands in place of a potency, no number is given. Inconclusive results (about 3%) are left out. This is one part of a sample in which actives are shown more often than they occur. Calls come from the whole dose curve; as a rule, active = well fitted inhibition curve with a large enough effect; inconclusive = small, poorly fitted or top-dose-only effect; inactive = no such curve, though single readings can be large or run the other way. The source holds several records for some structures; these can differ, active in one and inactive in another. Positions of bridges follow the written chain, without caps; N, C: chain ends. Non-standard residues stand in square brackets, D forms with d. Residues, ends and D or L forms follow the SMILES beside them. *: point of attachment. X1 = CC[C@H](C)CCCCC(=O)*; Dab = NCC[C@H](N)C(=O)O
Potency is the fitted concentration of half-maximal effect.

DNA repair nuclease/redox regulator APEX1 (Homo sapiens), sequence (P27695 whole entry, looked up): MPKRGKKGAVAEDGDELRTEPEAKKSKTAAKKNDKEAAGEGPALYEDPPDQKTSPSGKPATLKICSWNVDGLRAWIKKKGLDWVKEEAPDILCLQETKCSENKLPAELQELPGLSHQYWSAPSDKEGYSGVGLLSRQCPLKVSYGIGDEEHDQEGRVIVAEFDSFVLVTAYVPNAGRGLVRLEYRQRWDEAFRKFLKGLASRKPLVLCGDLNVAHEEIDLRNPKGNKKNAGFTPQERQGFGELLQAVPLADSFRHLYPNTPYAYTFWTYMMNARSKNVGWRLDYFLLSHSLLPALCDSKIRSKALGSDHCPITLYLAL

The test concerns the target DNA repair nuclease/redox regulator APEX1 (Homo sapiens) (UniProt P27695). In words: qHTS Assay for Inhibitors of the Human Apurinic/apyrimidinic Endonuclease 1 (APE1). Note: nearly all actives have a fitted effect of over 55% in size. The following applies: recombinant APE1, TAMRA/BHQ-2 abasic DNA cleavage fluorescence; activity change, negative = inhibition: at 65.8 µM (top of the series). In outline:
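Endonuclease cleavage of a quenched abasic-site DNA duplex (50 nM) by APE1 (0.75 nM) was tracked by TAMRA dequenching. Compounds were preincubated with enzyme 15 min at room temperature; data normalized to buffer-only and DMSO wells plus NSC13755 control.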
In general terms: In qHTS, concentration-response curves come from the screen itself.
For `COc1ccccc1CNc1ncnc2ccc(-c3c(C)noc3C)cc12`, the Potency result is “inactive”.
Turning to `COc1ccccc1CNc1ccnc(-c2c(C)noc2C)n1`, the Potency entry was “inactive”.
`C=CC(C1=CC(=O)C=CC1=O)c1ccc(O)cc1` (stereo unspecified): the Potency entry is “inactive”.
On to `CCOC(=O)C(Cc1ccccc1)NC(=O)CCC(=O)c1ccc(OC)cc1` (stereo unspecified), for which the Potency result is “inactive”.
Regarding `COc1ccccc1N1CCN(CC(=O)NC(=O)NCc2ccco2)CC1`, the Potency entry is “inactive”.
For `COc1ccc(-c2nc3c(c4c2C[C@H](c2ccccc2)OC4)CN(C(=O)c2cccnc2)CC3)c(C)c1`, the activity change, negative = inhibition was -2.55% [at 12.4 µM] (inactive).
As to `CC(C)(C)OC(=O)C[C@@H]1C/C=C\C[C@@H](CC(=O)NCCO)C(=O)N[C@H](Cc2c[nH]c3ccccc23)COC1=O`, the Potency was 15 µM (active).
Regarding `O=c1c(O)c(Br)ccc2c(Br)c(O)c(O)c(O)c12`, the Potency was 1.12 µM (active).
Regarding `Cc1ccc(CNc2ccc(N3CCN(C(=O)OC(C)(C)C)CC3)cc2)cc1`, the Potency result was “inactive”.
Turning to `CCOc1ccc(OCC)c(NC(=O)CCS(=O)(=O)c2ccc(C)cc2)c1`, the Potency entry was “inactive”.
Consider `C=CC1=C2C=C(C3CC3)N(CC(C)C)C=C2C(=O)C(C)(OC(=O)c2ccco2)C1=O` (stereo unspecified), for which the activity change, negative = inhibition is -5.75% [at 12.4 µM] (inactive).
For `O=C(c1ccncc1)N1CCC2(CCCN(C(c3ccccc3)c3ccccc3)C2)CC1`, the Potency result is “inactive”.
Regarding `OCCC(O)CO` (stereo unspecified), the Potency entry is “inactive”.
With `CCNc1ccc(C(=O)OCC(=O)N2c3ccccc3NC(=O)C2(C)C)cc1[N+](=O)[O-]`, the Potency result is “inactive”.
On to `CO[C@H]1C=CO[C@@]2(C)Oc3c(C)c(O)c4c(O)c(c(/C=N/N5CCN(C)CC5)c(O)c4c3C2=O)NC(=O)/C(C)=C\C=C[C@H](C)[C@H](O)[C@@H](C)[C@@H](O)[C@@H](C)[C@H](OC(C)=O)[C@@H]1C`, for which the Potency entry was “inactive”.
For the compound `COC(=O)CC1c2ccccc2C(Cc2ccc(OC)cc2)=C(C)N1C(=O)OC` (stereo unspecified), the activity change, negative = inhibition is -8.37% [at 12.4 µM] (inactive).
In the case of `Cc1ccc(C(=O)NNc2ncnc3ccccc23)cc1`, the Potency entry is “inactive”.
As to `COc1ccc(Cl)cc1NC(=O)CCS(=O)(=O)c1ccc(Br)cc1`, the Potency is 11.9 µM (active).
`O=C1c2cccc3cccc(c23)C(=O)N1CCCCCc1n[nH]c(=S)o1`: the Potency result was “inactive”.
Still for that read-out and setting: in the case of `O=C(CN1C(=O)c2cccc3cccc(c23)C1=O)N1CCCCC1` it was “inactive”; in that of `COc1ccc(OC)c(NC(=O)N[C@H](Cc2ccccc2)C(=O)NN)c1`, “inactive”.
With `Cc1ccc(C(=O)NNC(=O)c2ccc3c(c2)OCCO3)cc1`, the Potency result is “inactive”.
Turning to `Cc1csc(-c2coc3cc(O[C@@H]4O[C@H](CO)[C@@H](O)[C@@H](O)[C@H]4O)ccc3c2=O)n1`, the Potency result was “inactive”.
Turning to `CC1(OC(=O)c2ccc(Cl)nc2)C(=O)Cc2cc(-c3ccsc3)ncc2C1=O` (stereo unspecified), the activity change, negative = inhibition is -0.549% [at 12.4 µM] (inactive).
Regarding `OC(CCl)CCl`, the Potency entry was “inactive”.
`COc1cccc(Cn2c(=O)cnc3cncnc32)c1`: the Potency result is “inactive”.
On the same count and under the same terms, in the case of `O=C(c1cc(C(F)(F)F)cc(C(F)(F)F)c1)N1CCC2(CCCN(c3ccccn3)C2)CC1` it was “inactive”; in that of `COC(=O)C1(C(C)=O)CC2=CC[C@H]3C(=O)N(c4ccccc4)C(=O)[C@H]3[C@@H]2Cc2ccccc2[C@@H]1C[N+](=O)[O-]` (stereo partly specified), “inactive”.
In the case of `C[C@H]1Cc2c(COc3ccccc3)nc3c(c2CO1)CN(C(=O)Nc1cccc(C#N)c1)CC3`, the activity change, negative = inhibition was -2.12% [at 12.4 µM] (inactive).
Take `C[N+](C)(CCCCCC[N+](C)(C)CCCN1C(=O)c2cccc3cccc(c23)C1=O)CCCN1C(=O)c2cccc3cccc(c23)C1=O`: the Potency was 10 µM (active) and 4.74 µM (active).
Still for that read-out and setting: for `COc1ccc(C2=Nn3c(nnc3-c3ccccc3F)SC2)cc1OC` the value was “inactive”.
As to `CN1CCN2c3ccccc3Cc3ccccc3[C@@H]2C1`, the Potency entry was “inactive”.
As to `O=C(Cl)c1ccc([N+](=O)[O-])cc1`, the Potency entry is “inactive”.
As to `Cn1cccc1C(=O)N1CCC2(CC1)CN(c1cccc(-c3ccccc3)c1)C2`, the Potency result was “inactive”.
On to `COc1ccc(Oc2ncc3nc(-c4ccc(F)cc4)c(=O)n(C)c3n2)cc1`, for which the Potency entry was “inactive”.
Take `C/C=C/C1=C(C(=O)O)N2C(=O)[C@@H](NC(=O)[C@H](N)c3ccc(O)cc3)[C@H]2SC1`: the Potency entry is “inactive”.
For `COc1cccc([C@@H]2Oc3ccc(Br)cc3C(=O)[C@H]2OC(=O)NCCc2ccc(OC)c(OC)c2)c1`, the Potency entry is “inactive”.
Take `Cc1ccc(C(=O)O)cc1-c1ccc(/C=C2\SC(=O)N(CC(=O)Nc3ccc4c(c3)OCO4)C2=O)o1`: the Potency was 7.52 µM (active).
For the compound `CC[C@H](C)[C@H](NC(=O)[C@H](Cc1ccc(O)cc1)NC(=O)[C@@H](NC(=O)[C@H](CCCN=C(N)N)NC(=O)[C@@H](N)CC(=O)O)C(C)C)C(=O)N[C@@H](Cc1cnc[nH]1)C(=O)N1CCC[C@H]1C(=O)N[C@@H](Cc1ccccc1)C(=O)O`, the Potency entry was “inactive”.
In the case of `CC(C)[C@@H](OCc1ccccc1)[C@H](C)/C=N\OC[C@@H](C)[C@H](OCc1ccccc1)C(C)C`, the activity change, negative = inhibition is -2.11% [at 12.4 µM] (inactive).
As to `Cc1cc(C(=O)OCC(=O)N2c3ccccc3NC(=O)C2(C)C)c(C)n1-c1ccccc1`, the Potency result is “inactive”.
`OC[C@H]1O[C@@H](n2cnc3c(NC4CCCC4)ncnc32)[C@H](O)[C@H]1O`: the Potency entry was “inactive”.
Same read-out and setting: in the case of `N#Cc1c(-c2cccs2)nc(SCC(=O)c2ccc(Br)cc2)[nH]c1=O` it was 39.8 µM (active); in that of `C=C/C1=C/Cc2ccccc2[C@H](C[N+](=O)[O-])C(C(=O)OC)(C(=O)OC)C1`, “inactive”; in that of `COC(=O)C1(C)C=CC2(CCCCC2)N1C(C)=O` (stereo unspecified), “inactive”.
Same read-out and setting: for `Cc1cc(C)cc(C(=O)NC2C(=O)N3C(C(=O)O)=C(CSc4nnc(C)s4)CSC23)c1` (stereo unspecified) the value was “inactive”; for `COC(=O)[C@@H]1C[C@@]2(O)[C@H](O)[C@H](O)[C@H](O)C[C@H]2N1CC1CCCCC1`, “inactive”; for `Cn1cc(-c2nc3cnc(N4CCNCC4)nc3n(CCc3ccccc3)c2=O)c2ccccc21`, “inactive”.
For `Cc1cc2nc3c(=O)[nH]c(=O)nc-3n(C[C@H](O)[C@H](O)[C@H](O)CO)c2cc1C`, the Potency result is “inactive”.
For the compound `Cc1cc(C)c2nc(-c3ccco3)cc(C(=O)O)c2c1`, the Potency is 7.08 µM (active).
As for `CC(C)(C)OC(=O)C1=C(CO)CS[C@@H]2[C@H](NC(=O)Cc3ccccc3)C(=O)N12`, the Potency result is “inactive”.
On the same count and under the same terms, for `CC[C@H](C)CCCCC(=O)N[C@@H](CCN)C(=O)N[C@H](C(=O)N[C@@H](CCN)C(=O)N[C@H]1CCNC(=O)[C@@H]([C@H](C)O)NC(=O)[C@H](CCN)NC(=O)[C@H](CCN)NC(=O)[C@H](CC(C)C)NC(=O)[C@@H](CC(C)C)NC(=O)[C@H](CCN)NC1=O)[C@@H](C)O` (X1-[Dab]T[Dab][Dab][Dab][dL]L[Dab][Dab][dT]; lactam 4-C) the value was “inactive”.
Take `COc1ccc(CCCOC(Cn2ccnc2)c2ccc(OC)cc2)cc1` (stereo unspecified): the Potency entry is “inactive”.
On the same count and under the same terms, in the case of `COc1ccc2c(c1)O[C@@H](c1ccc3c(c1)OCO3)[C@H](OC(=O)NCc1ccco1)C2=O` it was “inactive”; in that of `CCC(C)[C@@H](N)C(=O)O` (stereo partly specified), “inactive”; in that of `C[C@@H]1O[C@@H](O[C@@H]2[C@@H](O)[C@H](OCCc3ccc(O)c(O)c3)O[C@H](CO[C@@H]3O[C@H](CO)[C@@H](O)[C@H](O)[C@H]3O)[C@H]2OC(=O)/C=C/c2ccc(O)c(O)c2)[C@H](O)[C@H](O)[C@H]1O`, “inactive”.
Same read-out and setting: in the case of `CC(C)CO` it was “inactive”.
Turning to `COC(=O)C1(C)C=CCN1C(=O)c1ccccc1` (stereo unspecified), the Potency entry was “inactive”.
`O=C1N[C@H](Cc2c[nH]c3ccccc23)COC(=O)[C@H](Cc2ccc(F)cc2)C/C=C\C[C@H]1CC(=O)N(CCO)Cc1ccccc1`: the Potency is 21.2 µM (active).
Consider `CCCCC/C=C/C=C/C=O`, for which the Potency result is “inactive”.
In the case of `Cc1sc2nc(CSCC(=O)NC3CCCCC3)[nH]c(=O)c2c1C`, the Potency result was “inactive”.
Same read-out and setting: for `NC(=O)CCN1CCN(S(=O)(=O)/C=C/c2ccccc2)CC1` the value was “inactive”.
For the compound `CO/N=C(\C(=O)N[C@@H]1C(=O)N2C(C(=O)O)=C(COC(C)=O)CS[C@H]12)c1csc(N)n1` (stereo in doubt), the Potency entry was “inactive and 10 µM (active) and 10.6 µM (active)”.
Still for that read-out and setting: in the case of `COc1ccc2c3c1OC1CC(O)C=C[C@@]31CCN(C)C2` (stereo partly specified) it was “inactive”.
For the compound `O=C(CCS(=O)(=O)c1ccc(Br)cc1)NCCc1ccc(Cl)cc1`, the Potency result is “inactive”.
In the case of `CC(Oc1ccccc1)C(=O)N[C@@H]1C(=O)N2[C@@H]1SC(C)(C)[C@@H]2C(=O)O` (stereo partly specified), the activity change, negative = inhibition is -2.93% [at 21 µM] (inactive).
For the compound `CCOC(=O)c1sc2nc(CSCC(=O)OCc3ccc(C(=O)OC)o3)[nH]c(=O)c2c1C`, the Potency result is “inactive”.
With `C=CCOC(=O)COCCC(C)C`, the Potency result is “inactive”.
As for `C[C@H]1CCC[C@@]2(C)CCCC[C@]12O`, the Potency result was “inactive”.
On the same count and under the same terms, in the case of `O=C(c1csnn1)N1CCC[C@@]2(CCN(c3cccc(-c4ccccc4)c3)C2)C1` it was “inactive”; in that of `N#Cc1ccc(CN2CCCC3(CCN(C(=O)c4ccco4)CC3)C2)cc1`, “inactive”.
